Out of some 310,000 compounds screened, about 14,000 (4.5%) showed an effect of 50% or more. The effect is printed as a negative number. The entries come from a sample that favours strong results as a whole.
Target: human ether-à-go-go-related gene (hERG) potassium channel (human, UniProt Q12809)
Assay: primary screen, population patch clamp on CHO cells stably expressing hERG; higher = less effect of the substance
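Further: peak tail current of the secondary pulse compared with the same well before compound.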

human ether-à-go-go-related gene (hERG) potassium channel, sequence (Q12809 whole entry, looked up): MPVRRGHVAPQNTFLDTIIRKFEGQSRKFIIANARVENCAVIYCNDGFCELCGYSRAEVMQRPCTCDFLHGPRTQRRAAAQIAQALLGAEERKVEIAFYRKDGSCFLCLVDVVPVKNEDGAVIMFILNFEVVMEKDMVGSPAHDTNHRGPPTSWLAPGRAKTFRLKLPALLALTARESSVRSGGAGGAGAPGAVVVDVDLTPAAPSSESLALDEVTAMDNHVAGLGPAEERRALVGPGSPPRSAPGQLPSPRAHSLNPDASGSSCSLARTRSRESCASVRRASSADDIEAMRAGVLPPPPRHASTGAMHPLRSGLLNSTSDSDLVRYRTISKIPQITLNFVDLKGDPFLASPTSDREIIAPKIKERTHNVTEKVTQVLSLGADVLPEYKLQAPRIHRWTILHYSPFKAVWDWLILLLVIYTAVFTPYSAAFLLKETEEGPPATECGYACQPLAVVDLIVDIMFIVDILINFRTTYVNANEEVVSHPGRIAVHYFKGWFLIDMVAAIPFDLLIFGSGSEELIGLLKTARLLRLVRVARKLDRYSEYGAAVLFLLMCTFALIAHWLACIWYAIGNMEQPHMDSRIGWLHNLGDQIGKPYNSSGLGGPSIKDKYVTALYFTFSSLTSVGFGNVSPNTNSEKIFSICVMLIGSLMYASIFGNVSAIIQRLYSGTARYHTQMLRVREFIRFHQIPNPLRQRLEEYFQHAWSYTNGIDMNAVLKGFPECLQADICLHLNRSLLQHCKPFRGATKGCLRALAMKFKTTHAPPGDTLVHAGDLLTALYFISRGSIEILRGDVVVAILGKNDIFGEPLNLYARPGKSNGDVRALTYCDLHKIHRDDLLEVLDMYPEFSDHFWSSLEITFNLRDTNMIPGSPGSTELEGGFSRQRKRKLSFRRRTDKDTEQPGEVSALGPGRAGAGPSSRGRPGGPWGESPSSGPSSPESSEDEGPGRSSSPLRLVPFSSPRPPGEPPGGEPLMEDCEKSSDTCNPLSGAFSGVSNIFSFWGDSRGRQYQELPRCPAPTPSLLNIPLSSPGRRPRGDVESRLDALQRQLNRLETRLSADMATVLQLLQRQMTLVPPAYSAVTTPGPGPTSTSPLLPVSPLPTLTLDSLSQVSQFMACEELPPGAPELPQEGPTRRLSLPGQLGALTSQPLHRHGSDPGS

| SMILES | hERG current change (%, negative = inhibition) at 10uM |
| --- | --- |
| ClCc1nc2ccccc2n1Cc1ccccc1 | 10.6% |
| Cc1c(NC(=O)c2ccccc2)c(=O)n(-c2ccccc2)n1C | -3.48% |
| Cc1nnc(NC(=O)C2CCN(C(=O)c3ccco3)CC2)s1 | 13.4% |
| COC(=O)c1cccc(S(=O)(=O)N2CCC(n3nnc4cc(F)ccc43)CC2)c1 | -34.3% |
| Cc1ccc(S(=O)(=O)N(CC(=O)Nc2cccnc2)c2ccc(Br)cc2)cc1 | -50.3% |
| COc1cc(NC(=O)c2ccc(C)cc2C)ccc1NC(=O)c1cc2ccccc2o1 | 6.61% |
| Cc1ccc(S(=O)(=O)N(CC(=O)N2CCOCC2)C2CCCCC2)cc1 | -23.3% |
| Fc1ccc(/C=N/NC(=S)Nc2ccc(Cl)cc2)cc1F | 9.62% |
| CCOC(=O)C1(Cc2cccc(OC)c2)CCN(C(C)COC)CC1 (centres unmarked) | 5.9% |
| CN(CC1COCCO1)C(=O)c1cc(COc2c(F)cccc2F)on1 (centres unmarked) | 6.62% |
| COc1ccccc1CNC(=O)C1CCCN(S(C)(=O)=O)C1 (centres unmarked) | 9.4% |
| COc1cccc(Cn2nnc(C(=O)Nc3cc(C)ccc3OC)c2N)c1 | 8.11% |
| COc1ccccc1S(=O)(=O)Cc1ccc(C(=O)N2CCN(c3ccccn3)CC2)o1 | -17.8% |
| CCOC(=O)C1CCCN(C(=O)CN(c2ccc(OC)cc2)S(=O)(=O)c2c(C)noc2C)C1 (centres unmarked) | -4.08% |
| COc1ccc(C(=O)N(Cc2ccccc2)c2cccc(C)c2)cc1S(=O)(=O)N1CCOCC1 | -35.8% |
| CCCOC(=O)c1ccc(Cl)c(NC(=O)c2ccc(-c3ccccc3)cc2)c1 | -5.63% |
| Cc1ccc(C(=O)c2coc3ccc(O)c(Cl)c23)cc1 | -26.5% |
| CC(=O)Nc1cccc(-c2nnc(SCC(=O)n3c4c(c5ccccc53)CCCC4)n2C)c1 | 2.33% |
| O=C(NCC(=O)N(CC1CCCO1)C1(C(=O)NC2CCCC2)CCCCC1)c1ccccc1 (centres unmarked) | 3.96% |
| CCN(CC)CCN(Cc1cc2ccc(C)cc2[nH]c1=O)C(=O)Nc1ccc(Cl)cc1 | -77.6% |
| Cc1ccc(Cn2c(SCC(C)C)nc3c2c(=O)n(C)c(=O)n3C)cc1 | 4.03% |
| CC(C)CCNC(=O)c1nn(Cc2ccccc2)c(=O)c2ccccc12 | 5.59% |

| SMILES | hERG current change (%, negative = inhibition) at 10uM |
| --- | --- |
| CCOc1ccc(OCCOc2cccc(C(F)(F)F)c2)cc1 | 9.77% |
| CCCc1nc2ccccc2[nH]1 | 24.6% |
| C=CCc1ccccc1OCC(O)CN(C(C)C)C(C)C.Cl (centres unmarked) | -59.2% |
| Cc1ccc(OCC(O)CNS(=O)(=O)c2ccccc2C(=O)N2CCCCC2)cc1 (centres unmarked) | -13.9% |
| Cc1ncc([N+](=O)[O-])n1CCOC(=O)Nc1ccc(Cl)c(Cl)c1 | 1.07% |
| Cc1sc(N)c(C(=O)c2ccccc2)c1C | 9.41% |
| COC(=O)CN(c1ccc(C)cc1)S(=O)(=O)c1ccc(F)cc1 | -19.9% |
| O=C1NN(c2cccc(Br)c2)C(=O)/C1=C/c1ccc(-c2cc([N+](=O)[O-])ccc2O)o1 | -9.65% |
| COc1ccccc1CNC(=O)c1cnn2c(C(F)F)cc(C)nc12 | -26.4% |
| Cl.NS(=O)(=O)c1ccc(CCNCc2cc(Cl)ccc2OCc2ccccc2)cc1 | -74.5% |
| Brc1ccc(-c2cnc(-c3cccs3)o2)cc1 | -3% |
| COc1ccc(C(=O)NNC(=O)COc2ccc(Cl)cc2C)cc1S(=O)(=O)N1CCOCC1 | -77.1% |
| O=C(c1ccco1)N1CCN(C(=O)c2cc3c(s2)-c2ccccc2OC3)CC1 | -63.9% |
| O=C(CNCc1ccc(Cl)cc1)NCc1ccco1.O=C(O)C(=O)O | -17.3% |
| O=C(C1CCCN(S(=O)(=O)c2ccc(F)cc2)C1)N1CCCCC1 (centres unmarked) | 6.09% |
| COc1ccccc1CCNC(=O)c1cnn2c(C(F)F)cc(C)nc12 | -33.6% |
| COc1ccc(C)cc1S(=O)(=O)N(CC(=O)NCc1ccc(Cl)cc1)Cc1ccccc1 | 8.35% |
| Cc1cccc(-n2c(O)c(C=NC3CCS(=O)(=O)C3)c3ccccc3c2=O)c1C (centres unmarked) | -54.1% |
| COc1ccc(N2CCN(C(=O)CCC(=O)N3CCOc4ccc(C)cc43)CC2)cc1 | -42.7% |
| O=C(c1cccc(S(=O)(=O)Nc2ccc(F)cc2)c1)N1CCCC1 | -3.1% |
| CCCCN1CCN=C1N(C)C | 12% |
| CCn1ccnc1CN1CCCC(C(=O)c2cc(C)c(OC)c(C)c2)C1 (centres unmarked) | -23.2% |
